56 compounds from PubChem BioAssay AID1981 (Southern Research Specialized Biocontainment Screening …, 2009) can be followed below.

Molecules are shown by their SMILES. The whole screen tested about 2,200 compounds, of which about 480 (22%) were called active. Only a sample is shown. Measured potencies and affinities stand elsewhere. A number with no mark means an inactive call. How the calls were made is not given here.

The nature of this assay: S. Typhimurium GFP fluorescence dose response in modified counterscreen for PhoP regulon inhibitor project (AID 1981).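 Further: 0% = induced DMSO wells and 100% = uninduced wells.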 The following applies: 4 h; series mostly up to 150 µM; inhibition: at the top concentration. On the technique in general: A counterscreen serves to expose hits that act by an unwanted route or on another target.
In the case of `Cc1ccc(N)cc1-n1c(C)ccc1C`, the “inhibition” value is -4.71%.
The value for `CC(C)(C)c1ccc(C(=O)Nc2ccc(C=C(C#N)C#N)cc2)cc1` was -4.47%; that for `COCCSc1ccccc1C(=O)NCC1CCCO1` (stereo unspecified) was 0.94%.
Then `Cn1c(NCc2cc(Br)ccc2O)nc2ccccc21`, with -8.36%.
Take `O=S(=O)(Nc1ccc2c(c1)nc1n2CCN(Cc2ccccc2)C1)c1ccc(Cl)cc1`: the “inhibition” value was 4.42%.
Then `C=CCn1c(SCc2c(C(=O)OC)sc(N)c2C(=O)OC)nnc1-c1ccc(Cl)cc1`, with 3.35%.
The value for `CCC(CC)C(=O)NCCc1ccc(OC)cc1` was -19.9%; that for `O=C(Cn1cnc2ccccc2c1=O)NCc1ccco1` was -7.91%; that for `CC(=O)NCCOc1c(C)cc(S(N)(=O)=O)cc1C` was -20.7%.
Then `C=CCOc1ccc(CNc2nn[nH]n2)cc1`, with -9.95%.
Take `COC(=O)Cc1c(C)nc2nc(NCc3ccc(Cl)cc3)[nH]n2c1=O`: the “inhibition” value is -1.93%.
The value for `CN(C)C(=O)On1c(-c2ccccc2)nc2ccc(Cl)cc21` was -2.41%; that for `CC(C)N(Cc1nc(-c2ccccc2)no1)C(=O)CN(C)S(=O)(=O)c1ccccc1` was -24.6%; that for `Cc1ccc(Nc2cc(C)nc3nc(C)nn23)cc1` was -1.42%.
The value for `COc1ccc(Nc2nnc(SCc3cn4c(C)cccc4n3)s2)cc1` was 14.2%.
Regarding `CCOC(=O)N1CCN(S(=O)(=O)c2ccc(C(=O)NNc3nc4cc(C)cc(C)c4s3)cc2)CC1`, the “inhibition” value is 37.6%.
Then `Cc1ccc(Nc2nc(Cl)nc(N(C)C#N)n2)cc1`, with -6.75%.
The value for `Cc1ncc(C23CC4CC(CC(C4)C2)C3)[nH]1` was 1.02%; that for `CCN(CC)c1nc2n(c(=O)n1)CCO2` was -7.1%.
The value for `COc1ccc2c(c1)cc1n2CCN2CCCN=C12` was -2.25%; that for `C=CCSC1=Nc2sccc2C2=NC(=O)CN12` was 4.53%; that for `COc1ccc(NC(=O)CSc2nccn2-c2ccccc2)cc1` was -10.3%.
For the compound `O=C(/C=C/c1ccc2c(c1)OCO2)N1CCN(c2ccccc2F)CC1`, the “inhibition” value is -4.1%.
As for `OC(COCc1cccs1)CN1CCN(c2ccccn2)CC1` (stereo unspecified), the “inhibition” value was -9.12%.
The value for `N#Cc1c(-c2ccco2)cc(-c2ccc(F)cc2)nc1N` was 3.02%; that for `CN1CCN(S(=O)(=O)c2ccc(N)cc2)CC1` was -0.53%.
The value for `CC(C)(C)c1ccc(-c2n[nH]c(=S)n2/N=C/c2ccncc2)cc1` was -4.8%; that for `CC(Cl)C(=O)NNc1cccc(Cl)n1` (stereo unspecified) was 1.81%.
Take `Cc1nc(N2CCN(Cc3ccc4c(c3)OCO4)CC2)nc2c1C(=O)CC(c1ccco1)C2` (stereo unspecified): the “inhibition” value is -18.7%.
The value for `CCc1ccc(C(c2c(C)nn(-c3ccccc3)c2N)c2c(C)nn(-c3ccccc3)c2N)cc1` was 11.2%; that for `O=C(NCc1ccccn1)c1cn(-c2ccccc2)nc1-c1ccc(Cl)cc1` was -4.89%; that for `O=C(COC(=O)c1cn(-c2ccccc2)nc1-c1ccccc1)c1cccc([N+](=O)[O-])c1` was -14.3%.
The value for `O=C(OCc1ccccc1)c1cn(-c2ccccc2)nc1-c1ccncc1` was -0.69%; that for `O=C(c1ccc(F)cc1)C(CN1CCOCC1)c1ccccc1` (stereo unspecified) was 21.6%; that for `O=C(NCc1ccccn1)Nc1cccc(Cl)c1` was -8.94%.
The value for `COCCNCCOc1ccccc1-c1ccccc1` was -1.68%; that for `COc1cc(OC)c(NC(=O)Nc2ccc(OC)c(OC)c2)cc1Cl` was -16.1%.
For `Cc1ccc2cc(CN(CCO)Cc3nnnn3Cc3ccc(F)cc3)c(=O)[nH]c2c1`, the “inhibition” value is 0.75%.
The value for `CCOC(=O)C(NS(=O)(=O)c1ccccc1)(C(F)(F)F)P(=O)(OCC(C)C)OCC(C)C` (stereo unspecified) was -13.7%; that for `Cc1cc2cc(CNS(=O)(=O)c3ccc4ccccc4c3)ccc2n1C` was 37.5%.
Then `O=C(c1ccccc1)c1coc2ccc(O)c(Cl)c12`, with -10.4%; and `C#CCOc1ccc(Cl)cc1/C=N/O`, with 16.2%; and `CC(C)CNC(=O)c1ccc(COc2ccc(Cl)cc2Cl)o1`, with -5.81%.
On to `Cc1ccc(SC(c2ccc(C)cc2)C(Cn2cncn2)C(=O)c2ccccc2)cc1` (stereo unspecified), for which the “inhibition” value was 3.76%.
Regarding `Cc1cccc(NC(=S)NC(NC(=O)c2ccco2)C(Cl)(Cl)Cl)c1` (stereo unspecified), the “inhibition” value was -18.9%.
Then `CCOC(=O)C1=C(C)N=c2s/c(=C\c3ccncc3)c(=O)n2C1c1ccc2c(c1)OCO2` (stereo unspecified), with 21.9%; and `CCOc1ccc(S(=O)(=O)NNC(=S)Nc2ccc(Br)cc2)cc1`, with 11.2%; and `CCOC(=O)c1c(NC(=O)COc2ncnc3ccccc23)sc(C)c1CC`, with 1.74%.
The value for `O=C1C(Nc2ccccc2)=C/C(=N/S(=O)(=O)c2cccs2)c2ccccc21` was 21.6%; that for `Cc1cc(C)c2cc(CN(Cc3cccnc3)C(=O)c3ccc(F)cc3)c(Cl)nc2c1` was 4.89%.
Then `COc1ccc(C(C)=O)c2c(O)cccc12`, with 2.41%; and `CN(C)CCNC(=O)c1ccc(COCC(F)(F)F)cc1`, with 5.66%.
`CCN(CC)CCNC(=O)c1cn(CC)c2cc(N3CCN(C(=O)c4ccco4)CC3)c(F)cc2c1=O`: the “inhibition” value was 29.5%.
Take `COc1ccc(S(=O)(=O)N2CCN(C(=O)c3c(C)nn(-c4ccccc4)c3Cl)CC2)cc1`: the “inhibition” value is -6.66%.
In the case of `Cn1c(-c2ccc3c(c2)OCO3)cnc1NCc1cccc(Cl)c1`, the “inhibition” value was 3.03%.
Turning to `O=C(NCCN1CCOCC1)c1ccc2ccccc2c1`, the “inhibition” value was -7.47%.

As usually defined, the inhibition is the drop in the measured response relative to a control, in per cent.
